Data taken from PubChem BioAssay (EPA / NIEHS).
Calls of active or inactive are those of the source. Rule for the calls: active = hit-call score of the fitted dose curve at least 0.9, where 1 is the maximum; inactive = score below 0.9.

read-out: Epidermal growth factor receptor (EGFR), EGFR (gene 1956); test: BSK_hDFCGF_EGFR: BioMAP Diversity Plus: hDFCGF Assay for Epidermal growth factor receptor (EGFR) Biomarker Activity (AID 2283057); details: primary human foreskin fibroblasts; actives raise or lower the signal
Protocol: BSK_hDFCGF is a cell-based, multiplexed-readout assay that uses foreskin fibroblast, a human skin primary cell, with measurements taken at 24 hours after chemical dosing in a 96-well plate.BSK_hDFCGF_EGFR is an assay component measured in the BSK_hDFCGF assay. It measures EGFR antibody related to regulation of gene expression using ELISA technology.Data from the assay component BSK_hDFCGF_EGFR was analyzed into 1 assay endpoint. This assay endpoint, BSK_hDFCGF_EGFR, was analyzed with bidirectional fitting relative to DMSO as the negative control and baseline of activity. Using a type of binding reporter, gain or loss-of-signal activity can be used to understand changes in the signaling as they relate to the gene EGFR. Furthermore, this assay endpoint can be referred to as a primary readout, because this assay has produced multiple assay endpoints where this one serves a signaling function. To generalize the intended target to other relatable targets, this assay endpoint is annotated to the kinase intended target family, where the subfamily is receptor tyrosine kinase.
The levels of cell surface (or secreted, indicated by the prefix "s") biomarker endpoints were measured by ELISA. Overt cytotoxicity to cells in confluent adherent cultures (all systems other than the BT system) was assessed by measuring total protein levels using sulforhodamine B (SRB) staining in parallel cultures at the time of biomarker measurements, indicated as SRB endpoints. For proliferation assays for adherent cell types, individual cell types are cultured at sub-confluence and relative cell numbers quantified by SRB staining at time points optimized for each system (48 h: 3C and CASM3C systems; 72 h: BT and HDF3CGF systems; 96 h: SAg system). SRB was performed by staining cells with 0.1% SRB after fixation with 10% TCA and reading wells at 560 nm.Viability and proliferation of PBMC (T cells) was quantified by Alamar Blue reduction for the SAg and BT systems. For PBMC viability (referred to as PBMC Cytotoxicity within the assay endpoint names), cells were plated (75,000/well in a 96-well plate) and then chemical samples added for 1 h before addition of activators, SEB and TSST-1 (20 ng/mL final concentration each). Cells were incubated for 90 h. Then, Alamar Blue (20 uL/well) (Invitrogen, Cat DAL1100) was added for 6 h, and the plates were read with a fluorescence microplate reader at 546/580 nm (excitation/emission). For PBMC proliferation, cells were plated and activated as above but incubated for only 16 h prior to addition of Alamar Blue. Plates were read after 6 h.

| SMILES | outcome | AC50 |
| --- | --- | --- |
| CNCc1cc(F)ccc1Oc1ccc(Cl)c(Cl)c1 | inactive | – |
| Cc1nc(-c2ccc3c(c2)CCN(CCC2CCC(NC(=O)/C=C/c4ccc(F)cc4)CC2)CC3)no1 (stereo not given) | inactive | – |
| COc1cc(-c2nc(NC(=O)c3cc4cc(C)cc(C)c4n3CC(=O)O)sc2CCC2CCCCC2)c(OC)cc1Cl | inactive | – |
| COc1cc(S(=O)(=O)O)c(C)cc1N=Nc1c(O)ccc2cc(S(=O)(=O)O)ccc12 | inactive | – |
| Cc1ccc2ncccc2c1 | inactive | – |
| Cc1nc(C)nc(N2C[C@@H](C)N(c3ccnc([C@@H](C)O)n3)[C@@H](C)C2)n1 | inactive | – |
| Clc1cc(Cl)c(Cl)cc1Cl | inactive | – |
| CCOc1ccc2c(c1)C(C)=CC(C)(C)N2 | inactive | – |
| Nc1nc(N)c2nc(CNc3ccc(C(=O)N[C@@H](CCC(=O)O)C(=O)O)cc3)cnc2n1 | inactive | – |
| Cc1ccc(C(C)C)c(O)c1 | inactive | – |
| CNC(=O)[C@H]1O[C@@H](n2cnc3c(NCc4cc(Cl)ccc4OCc4cc(C)no4)ncnc32)[C@H](O)[C@@H]1N | inactive | – |
| Nc1ccc2c(c1)C(=O)c1ccccc1C2=O | inactive | – |
| Oc1ccc2ccccc2c1N=Nc1ccccc1 | inactive | – |
| CC(=O)OCCOCCOCCOC(C)=O | inactive | – |
| CC(=O)C(C)=CC1C(C)=CCCC1(C)C (stereo not given) | inactive | – |
| CCCCCCCCCCC | inactive | – |
| CCCCN(CCCC)CCCC | inactive | – |
| NS(=O)(=O)c1cc2c(cc1Cl)NCNS2(=O)=O | inactive | – |
| Cc1ccc(N(C)C)cc1 | inactive | – |
| COc1cc(C=O)ccc1O | inactive | – |

| SMILES | outcome | AC50 |
| --- | --- | --- |
| Cc1ccc(C)c(O)c1C | inactive | – |
| Cc1cccc(C)c1O | inactive | – |
| CCCCCCCCCCCC(=O)OC | inactive | – |
| COc1ccc(S(=O)(=O)N2C(=O)[C@@](c3ccccc3OC)(N3C[C@H](O)C[C@H]3C(=O)N(C)C)c3cc(Cl)ccc32)c(OC)c1 | inactive | – |
| Oc1ccc2c(c1)OC[C@@H](N1CCC(O)(c3ccc(F)cc3)CC1)[C@H]2O | inactive | – |
| CN1CCN(Cc2cc(-c3ccc4[nH]c(=O)oc4c3)co2)[C@@H](c2ccc(F)cc2)C1 | inactive | – |
| O=C(N[C@@H](Cc1ccccc1)[C@@H](O)C(=O)N1C[C@@H](O)[C@@H](O)C1)c1cc2cc(Cl)ccc2[nH]1 | inactive | – |
| CC(=O)OC/C=C(\C)CCC=C(C)C | inactive | – |
| FC(F)(F)C(F)(F)C(F)(F)C(F)(F)C(F)(F)C(F)(F)CCI | inactive | – |
| C[C@]12C=CC(=O)C=C1CC[C@@H]1[C@@H]2C(=O)C[C@@]2(C)[C@H]1CC[C@]2(O)C(=O)CO | inactive | – |
| NC(=O)Cn1c(=O)cc(CCN2CCN(c3nccc4sccc34)CC2)c2ccc(F)cc21 | inactive | – |
| COCCOCCOC | inactive | – |
| CC1=C(/C=C/C(C)=C/C=C/C(C)=C/CO)C(C)(C)CCC1 | – | 27.8 µM (active) |
| CCCCOC(=O)CCCCCCCCC(=O)OCCCC | inactive | – |
| Cc1cc(NC(=O)C(=O)O)cc(C)c1Oc1ccc(O)c2c1CCC2 | inactive | – |
| CCOC(=O)CCC(=O)OCC | inactive | – |
| CC(=O)Oc1ccccc1C(=O)O | inactive | – |
| COC(=O)c1ccc(O)cc1 | inactive | – |
| COc1ccc2c(c1)c(CC(=O)O)c(C)n2C(=O)c1ccc(Cl)cc1 | inactive | – |
| CCCCc1ccc2c(n1)[C@@H](c1ccc(OC)cc1C[C@H](C)C(=O)O)[C@H](C(=O)O)[C@H]2c1ccc2c(c1)OCO2 | inactive | – |
